Data on 96 compounds can be found in PubChem BioAssay AID449762 (Southern Research Specialized Biocontainment Screening …, 2010).

Each structure is given as a SMILES string. Hit rate of the full screen: of about 330,000 compounds, about 1,900 (0.58%) were called active. Inconclusive results (about 4%) are left out. No stated cut-off is given here; in the data, inconclusive means inhibition above about 70% without an active follow-up result; inactive means below that. These entries were drawn from the full list. Measured potencies and affinities stand elsewhere.

One may read the inhibition as the relative decrease from the control value, in per cent.

A short description of the assay: M. tuberculosis growth inhibition, HTS (AID 449762).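 Further: bacterial growth assessed after seven days of incubation.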 Conditions: M. tuberculosis H37Rv growth inhibition, 7H9 media; at 25 µM; active compounds read high.
Consider `CC(=O)Nc1ccc(NC(=O)CCCSc2nc3ccccc3s2)cc1`, for which the inhibition was 0.37% (inactive).
With `COCCN=c1scc(-c2ccc3c(c2)NC(=O)CO3)n1/N=C(\C)c1ccc(O)cc1` the figure was 6.92% (inactive).
For `COCC(C)n1c(-c2ccc3c(c2)NC(=O)CO3)csc1=Nc1ccc(OC(F)F)cc1` (stereo unspecified), the inhibition was 5.17% (inactive).
Regarding `CC(=O)N1CCN(S(=O)(=O)c2cccc(C(=O)NC3CCCC3)c2)CC1`, the inhibition is -8.08% (inactive).
In the case of `O=C(Nc1ccccc1C1CC1)c1cccs1` it was -3.36% (inactive).
In the case of `CCc1cccc2c(C(=O)CN3C(=O)NC4(CCCCCC4)C3=O)c[nH]c12`, the inhibition is -3.22% (inactive).
In the case of `CN(Cc1cn(C)nc1-c1ccc(Oc2ccccc2)cc1)CC1COCCO1` (stereo unspecified) it was 8.39% (inactive); in that of `O=C(CN1C(=O)/C(=C/c2ccccc2F)Sc2ccccc21)NCc1cccnc1`, 14.8% (inactive).
Regarding `O=C(NCc1cccnc1)c1ccc(Cl)c(Cl)c1`, the inhibition is 3.71% (inactive).
As to `CC(C)CCNC(=O)Cc1csc(-c2ccccc2)n1`, the inhibition was -12% (inactive).
For `COc1ccc(CC(NC(C)=O)C(=O)NC2CCN(c3c4c(nc5ncnn35)CCC4)CC2)cc1` (stereo unspecified), the inhibition was -5.34% (inactive).
In the case of `CC(=O)NC(C)c1ccc(Cl)c(Cl)c1` (stereo unspecified) it was 7.59% (inactive); in that of `Cc1ccc(OCC(=O)NC(C)c2ccc(Cl)c(Cl)c2)c([N+](=O)[O-])n1` (stereo unspecified), -3.43% (inactive); in that of `CCOC(=O)Cc1csc(NS(=O)(=O)Cc2ccccc2)n1`, -4.69% (inactive).
In the case of `Cc1ccc2cccc(OCC(=O)NCCC3=CCCCC3)c2n1` it was 37.1% (inactive).
`Cc1ccc(C(=O)N/C(=C\c2cccs2)C(=O)N2CCN(C)CC2)cc1C`: the inhibition was 0.74% (inactive).
As to `CN1C(=O)[C@H]2[C@@H](/C=C/c3ccccc3)N3C(=O)CN(Cc4ccccn4)C(=O)[C@@]3(Cc3ccccc3)[C@H]2C1=O`, the inhibition was -6.69% (inactive).
With `COc1ccc2nc(C3CCCCC3)nc(C3CCCCC3)c2c1` the figure was 0.84% (inactive); with `COc1ccc(-c2nc(C3CCCCC3)c3cc(OC)ccc3n2)cc1`, 8.29% (inactive).
As to `O=C(NCCC1=CCCCC1)C1CCN(S(=O)(=O)c2ccccc2C(F)(F)F)CC1`, the inhibition was -3.46% (inactive).
With `COCCOc1cc(NC(=O)c2ccccc2)c(Cl)cc1Cl`, the inhibition was 15% (inactive).
In the case of `CC(=O)c1cnc2c(-c3ccc(Cl)cc3)cnn2c1C` it was -5.22% (inactive).
With `Nc1c(-c2ccc(Cl)cc2)cnc2c(-c3ccccc3)cnn12` the figure was -2.52% (inactive); with `COc1ccccc1NC(=O)CSc1nc2ccccc2c(=O)n1C`, 0.03% (inactive).
In the case of `COc1ccc(-c2nn(-c3ccccc3)cc2CNC(=O)c2cccc([N+](=O)[O-])c2)cc1`, the inhibition was 8.99% (inactive).
With `c1cncc(-c2ccc3ncnc(NCc4cccs4)c3c2)c1` the figure was 0.82% (inactive); with `CCOC(=O)N1CCN(CCC(=O)Nc2ccc(OC(F)(F)F)cc2)CC1`, 18.8% (inactive); with `Cc1ccc(CNC(=O)NC2CCCCC2)cc1`, -3.64% (inactive).
With `Cc1cc2cc(CNC(=S)NC3CCCCC3)ccc2[nH]1`, the inhibition was 4.14% (inactive).
In the case of `Cc1ccc(N2C(=O)N(CC(=O)Nc3ccc(C)cc3Cl)C(=O)C2C)cc1` (stereo unspecified) it was -3.9% (inactive); in that of `Cc1ccc2cccc(N)c2n1`, 1.54% (inactive); in that of `Cc1ccc2c(C)ccc(O)c2n1`, -1.61% (inactive).
With `COc1ccc(CC(=O)N2CCC3(CC2)NCCc2[nH]cnc23)cc1` the figure was 2.98% (inactive); with `COc1ccccc1N1CCN(C2CCCN(C(=O)c3cccc(-c4ccco4)c3)C2)CC1` (stereo unspecified), 2.87% (inactive); with `O=C(c1ccoc1)N1CCCC(N2CCN(c3ccc(F)cc3)CC2)C1` (stereo unspecified), -11.5% (inactive).
Regarding `CCOc1ccc(C2OC(=O)Cc3cc(OC)c(OC)cc32)cc1` (stereo unspecified), the inhibition was -2.13% (inactive).
In the case of `Cc1cccc(N2CCN(S(=O)(=O)c3cn(C)cn3)CC2)c1C` it was -3.87% (inactive); in that of `Nc1cc(Cl)ccc1Oc1ccc(Cl)cc1`, 4.14% (inactive); in that of `Nc1cc(Cl)ccc1Oc1ccccc1`, -2.47% (inactive).
With `CN(CC(=O)Nc1ccc(F)c(F)c1F)c1ncnc2sccc12` the figure was 1.29% (inactive); with `O=C(CNC(=O)c1cnccn1)Nc1ccc(F)c(F)c1F`, -5.9% (inactive).
`COCCN(C(=O)/C=C/c1ccccc1)c1c(N)n(Cc2ccccc2)c(=O)[nH]c1=O`: the inhibition is -1.36% (inactive).
With `O=C(O)c1ccc(N/N=C/C2=C(N3CCOCC3)C(=C\c3ccccc3)/CC2)cc1` the figure was 0.66% (inactive); with `O=CC1=C(N2CCOCC2)/C(=C\c2ccccc2)CC1`, -3.36% (inactive).
`O=C(Cc1ccccc1)NNC1CC(=O)N(c2ccc(Br)cc2)C1=O` (stereo unspecified): the inhibition is 0.86% (inactive).
As for `O=C(NNC1CC(=O)N(c2ccc(Br)cc2)C1=O)c1cccnc1` (stereo unspecified), the inhibition is 1.55% (inactive).
For the compound `Cc1nn(C(C)C(=O)NCCCN(Cc2ccccc2)C(C)C)c(=O)c2c1sc1ccccc12` (stereo unspecified), the inhibition was -3.36% (inactive).
With `C=CCC1c2cccc(C(=O)O)c2C(=O)N1c1cccc(C)c1` (stereo unspecified) the figure was 0.68% (inactive).
`Cc1cccc(Nc2nc(-c3ccc(O)cc3O)cs2)n1`: the inhibition is 6.03% (inactive).
In the case of `CCOC(=O)C1CCN(c2ncnc3c2cnn3-c2ccc(Cl)cc2)CC1` it was 5.45% (inactive); in that of `COc1ccc(-n2ncc3c(N4CCC(C(N)=O)CC4)ncnc32)cc1`, 2.74% (inactive).
In the case of `O=C(c1cnn(Cc2ccccc2)c1)N1CCN(S(=O)(=O)/C=C/c2ccccc2)CC1`, the inhibition is 6.35% (inactive).
With `COC(=O)c1c(NC(=O)CN2CCOCC2)sc2c1CCC(C)C2` (stereo unspecified), the inhibition was 3.32% (inactive).
Turning to `COCC(=O)Nc1sc2c(c1C(=O)OC)CCC(C)C2` (stereo unspecified), the inhibition was 9.87% (inactive).
With `COCC(=O)Nc1cccc(-c2ccc3nncn3n2)c1` the figure was 0.62% (inactive); with `CCCCCc1ccc(-c2cn(CC3CCCCC3)nn2)cc1`, 5.3% (inactive); with `CCn1cc(C(=O)NC(=S)Nc2ccccc2Br)cn1`, -4.11% (inactive).
Consider `CCn1c(C)c(C)c2cc(C(=O)NC3CCCCCC3)ccc21`, for which the inhibition was 0.46% (inactive).
With `CCn1c(C)nc2cc(C(=O)NNC(=O)Nc3cccc(Cl)c3)ccc21`, the inhibition is 2.59% (inactive).
For `COc1ccc(-c2cc(C(=O)N/N=C/c3cccnc3)c3ccccc3n2)cc1`, the inhibition is -8.58% (inactive).
With `CC(C)=CC(=O)N1CC[C@@H](N2CCN(c3ccccc3F)CC2)[C@H](O)C1` the figure was -5.32% (inactive); with `COc1ccccc1/C=N/Nc1cc(C)nc2ccc(C)cc12`, -11.1% (inactive); with `COc1ccc(/C=N/Nc2nc(C)cc(-c3ccccc3)n2)c(OC)c1`, 7.29% (inactive).
With `CC(C)Oc1cccc(OCCN2C(=O)c3ccccc3C2=O)c1`, the inhibition is 7.3% (inactive).
In the case of `NC(=S)NNC(=O)Nc1ccc(Cl)c(Cl)c1` it was -11.5% (inactive); in that of `NC(=S)NNc1ccnc2cc(Cl)ccc12`, 41.1% (inactive).
Turning to `CCOc1ccccc1N1CCN(CC(O)COCc2cccs2)CC1` (stereo unspecified), the inhibition was 7% (inactive).
As for `C=CCn1c(CCCOc2ccc(Cl)cc2Cl)nnc1SCC(=O)Nc1nccs1`, the inhibition was -6.64% (inactive).
With `O=C(O)/C=C/C(=O)N1CCN(Cc2ccc3c(c2)OCO3)CC1` the figure was -4.14% (inactive).
Consider `O=C(/C=C/c1cccs1)N1CCN(Cc2ccc3c(c2)OCO3)CC1`, for which the inhibition is 49.9% (inactive).
Consider `C=CCn1c(SCC(=O)N(CC)CC)nc(O)cc1=O`, for which the inhibition was 1.96% (inactive).
`COc1cccc(/C=N/NC(=O)CNC(=O)/C=C\c2ccccc2)c1O`: the inhibition is 0.24% (inactive).
In the case of `O=C(Nc1ccccc1Cl)c1ccc(Cl)cc1Cl`, the inhibition is 64.5% (inactive).
Consider `O=C(O)CCCCCN1C(=O)CSC1=S`, for which the inhibition is -1.88% (inactive).
Consider `O=C(O)CN1C(=O)CSC1=S`, for which the inhibition was 3.79% (inactive).
Consider `O=C(CN1CCN(Cc2ccccc2F)C1=O)NCC1CCCO1` (stereo unspecified), for which the inhibition was 1.03% (inactive).
In the case of `O=C(CCc1c[nH]c2ccccc12)OCC(=O)N1CCN(S(=O)(=O)c2ccccc2)CC1`, the inhibition was 43.2% (inactive).
With `Cc1ccc(S(=O)(=O)N2CCN(C(=O)CCc3c[nH]c4ccccc34)CC2)cc1` the figure was -4.25% (inactive); with `COc1cc(CNC(C)c2ccccc2)c(Br)cc1OCC(N)=O` (stereo unspecified), -3.38% (inactive).
`c1ccc(-c2cn3c(n2)SCC3)cc1`: the inhibition is -1.11% (inactive).
As to `Oc1ccc(-c2cn3c(n2)SCC3)cc1`, the inhibition is -2.38% (inactive).
With `COc1ccc(NC(=O)c2cc(-c3ccc(C)cc3)on2)cc1OC` the figure was -6.33% (inactive).
Consider `COc1cc2c(cc1OC)C(C1C(=O)CCCC1=O)N(C(=O)CCl)CC2` (stereo unspecified), for which the inhibition was 2.64% (inactive).
For the compound `COc1cc2c(cc1OC)C(c1cc(Br)ccc1O)N(C(C)=O)CC2` (stereo unspecified), the inhibition was -0.81% (inactive).
Regarding `Cc1ccc(S(=O)(=O)N2[C@@H](c3ccc(Br)cc3)C(C(=O)O)=CC[C@H]2c2ccc3c(c2)OCO3)cc1`, the inhibition was 3.53% (inactive).
In the case of `CCOC(=O)c1cnc(SC2CC(=O)N(c3ccccc3)C2=O)nc1N` (stereo unspecified) it was -5.11% (inactive).
Turning to `CCOC(=O)c1cnc(SC2CC(=O)N(c3ccc(C)cc3)C2=O)nc1N` (stereo unspecified), the inhibition was -12.6% (inactive).
With `CC(C)(C)OC(=O)C[C@H]1C/C=C\C[C@H](CC(=O)NCCO)C(=O)N2CCC[C@@H]2COC1=O` the figure was 2.79% (inactive).
For `CSc1ccc(CN2CCC(CO)(Cc3ccc(Cl)cc3)CC2)cc1`, the inhibition is 2.5% (inactive).
Take `CNC(=O)NC(=O)COC(=O)CCc1nc(=O)c2ccccc2n1C`: the inhibition was 2.07% (inactive).
With `Cn1nnnc1Sc1ncnc2scc(-c3ccccc3)c12` the figure was 15.1% (inactive); with `Cn1nnnc1Sc1ncnc2scc(-c3cccc4ccccc34)c12`, 61.1% (inactive); with `COc1cc(C(=O)Nc2cccc(-n3cnnn3)c2)cc(OC)c1OC`, -9.02% (inactive).
With `CC1(C)CC(=O)C(=Cc2cn(-c3ccccc3)nc2-c2ccccc2)C(=O)C1` the figure was 14.4% (inactive); with `Cc1ccc(-c2nn(-c3ccccc3)cc2C=C2C(=O)CC(C)(C)CC2=O)cc1`, 28.4% (inactive).
Turning to `CC1C=CCC2C(=O)N(c3cccc(C(=O)NCc4ccccc4)c3)C(=O)C12` (stereo unspecified), the inhibition is 0.47% (inactive).
